Test results reported in PubChem BioAssay (NCATS).
Results filed as inconclusive are left out. The source made the active and inactive calls. The call rests on the fitted dose curve; in most records, active means well fitted curve in the direction sought with a large enough effect; inconclusive means small, poorly fitted or top-dose-only effect, or another doubt; inactive means no such curve, though single readings can be large; an effect the other way counts as inactive or inconclusive.

What was measured:
[1] = test system: MCC-13; assay: qHTS assay to identify novel small-molecules to repurpose for Merkel cell carcinoma treatment (AID 1296009); settings: MCC and control cell lines, CellTiter-Glo viability, 72 h; series mostly up to 46 µM; further: nearly all actives have a fitted effect of over 60% in size
Method in brief: (§1)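 After compound transfer in DMSO, plates were kept 72 hr at 37 degree celsius. Luminescent ATP signal from CellTiter-Glo served as viability measure, normalized against DMSO and no-cell controls.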

[2] = test system: MCC-26; assay: as above; settings: MCC and control cell lines, CellTiter-Glo viability, 72 h; series mostly up to 46 µM
Method in brief: as §1

[3] = test system: MKL-1; assay: as above; settings: MCC and control cell lines, CellTiter-Glo viability, 72 h; series mostly up to 46 µM
Method in brief: as §1

[4] = test system: MKL-2; assay: as above; settings: MCC and control cell lines, CellTiter-Glo viability, 72 h; series mostly up to 46 µM
Method in brief: as §1

[5] = test system: UISO; assay: as above; settings: MCC and control cell lines, CellTiter-Glo viability, 72 h; series mostly up to 46 µM
Method in brief: as §1

[6] = test system: WaGa; assay: as above; settings: MCC and control cell lines, CellTiter-Glo viability, 72 h; series mostly up to 46 µM
Method in brief: as §1

[7] = test system: C33A; assay: Primary qHTS to identify gynecologic anti-cancer compounds using libraries of approved drugs and bioactive compounds (AID 1345084); settings: Gynecologic cancer cell panel viability, ATPlite luminescence, 48 h; series mostly up to 57.5 µM; further: nearly all actives have a fitted effect of over 55% in size
Method in brief: (§2)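 ATP-based viability (ATPlite), 1,000 cells/well, 16 h pre-incubation, 48 h compound at 37 C, 5% CO2, 15 min RT before read.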

[8] = test system: CAOV3; assay: as above; settings: Gynecologic cancer cell panel viability, ATPlite luminescence, 48 h; series mostly up to 57.5 µM
Method in brief: as §2

[9] = test system: CASKI; assay: as above; settings: Gynecologic cancer cell panel viability, ATPlite luminescence, 48 h; series mostly up to 57.5 µM
Method in brief: as §2

[10] = test system: Es-2; assay: as above; settings: Gynecologic cancer cell panel viability, ATPlite luminescence, 48 h; series mostly up to 57.5 µM
Method in brief: as §2

[11] = test system: HeLa; assay: as above; settings: Gynecologic cancer cell panel viability, ATPlite luminescence, 48 h; series mostly up to 57.5 µM
Method in brief: as §2

[12] = test system: Hek293T; assay: as above; settings: Gynecologic cancer cell panel viability, ATPlite luminescence, 48 h, control line for the selectivity index; series mostly up to 57.5 µM
Method in brief: as §2

[13] = test system: JEG-3; assay: as above; settings: Gynecologic cancer cell panel viability, ATPlite luminescence, 48 h; series mostly up to 57.5 µM
Method in brief: as §2

[14] = test system: OV90; assay: as above; settings: Gynecologic cancer cell panel viability, ATPlite luminescence, 48 h; series mostly up to 57.5 µM
Method in brief: as §2

[15] = test system: PA-1; assay: as above; settings: Gynecologic cancer cell panel viability, ATPlite luminescence, 48 h; series mostly up to 57.5 µM
Method in brief: as §2

[16] = test system: SKOV3; assay: as above; settings: Gynecologic cancer cell panel viability, ATPlite luminescence, 48 h; series mostly up to 57.5 µM
Method in brief: as §2

[17] = test system: Tov-21-G; assay: as above; settings: Gynecologic cancer cell panel viability, ATPlite luminescence, 48 h; series mostly up to 57.5 µM
Method in brief: as §2

[18] = test system: NIH3T3; assay: qHTS assay to identify novel small-molecules to repurpose for Merkel cell carcinoma treatment (AID 1296009); settings: MCC and control cell lines, CellTiter-Glo viability, 72 h; at 44.8 µM (top of the series) unless noted; further: nearly all actives have a fitted effect of over 60% in size
Method in brief: as §1

Measured: Potency

O=C(O)Cc1ccccc1Oc1ccc(Cl)cc1Cl
inactive: [1] | [2] | [3] | [4] | [5] | [6] | [7] | [8] | [9] | [10] | [11] | [12] | [13] | [14] | [15] | [16] | [17]

CO[C@]1(NC(=O)CSC(F)F)C(=O)N2C(C(=O)O)=C(CSc3nnnn3CCO)CO[C@H]21
inactive: [1] | [2] | [3] | [4] | [5] | [6] | [7] | [8] | [9] | [10] | [11] | [12] | [13] | [14] | [15] | [16] | [17]

CC(C)NCCCC1(C(N)=O)c2ccccc2-c2ccccc21
inactive: [1] | [2] | [3] | [4] | [5] | [6] | [7] | [8] | [9] | [10] | [11] | [12] | [13] | [14] | [15] | [16] | [17]

CC(=O)O[C@@H]1C(=O)O[C@@H]2[C@H]1OC(=O)[C@@H]2OC(C)=O
inactive: [1] | [2] | [3] | [4] | [5] | [6] | [7] | [8] | [9] | [10] | [11] | [12] | [13] | [14] | [15] | [16] | [17]

COCCc1ccc(OCC2CO2)cc1 (centres undefined)
inactive: [1] | [2] | [3] | [4] | [5] | [6] | [7] | [8] | [9] | [10] | [11] | [12] | [13] | [14] | [15] | [16] | [17]

CCOC(=O)C(=O)c1csc(NC=O)n1
inactive: [1] | [2] | [3] | [4] | [5] | [6] | [7] | [8] | [9] | [10] | [11] | [12] | [13] | [14] | [15] | [16] | [17]

CC(=O)O[C@H]1CC[C@@]2(C)C(=CC[C@@H]3[C@@H]2CC[C@]2(C)C(C(C)=O)=CC[C@@H]32)C1
inactive: [1] | [2] | [3] | [4] | [5] | [6] | [7] | [8] | [9] | [10] | [11] | [12] | [13] | [14] | [15] | [16] | [17]

CCc1cccc2c(CCO)c[nH]c12
inactive: [1] | [2] | [3] | [4] | [5] | [6] | [7] | [8] | [9] | [10] | [11] | [12] | [13] | [14] | [15] | [16] | [17]

Clc1ccc2c(c1)Nc1ccccc1S2
inactive: [1] | [2] | [3] | [4] | [18] | [6] | [7] | [8] | [9] | [10] | [11] | [12] | [13] | [14] | [15] | [16] | [17]

Cc1c(C)c2c(c(C)c1OC(=O)CCC(=O)OCCO)CC[C@@](C)(CCC[C@H](C)CCC[C@H](C)CCCC(C)C)O2
inactive: [1] | [2] | [3] | [4] | [5] | [6]

Nc1nnnn1-c1ccccc1
inactive: [1] | [2] | [3] | [4] | [5] | [6] | [7] | [8] | [9] | [10] | [11] | [12] | [13] | [14] | [15] | [16] | [17]

CCC(=O)Oc1ccc2c(c1)CC[C@@H]1[C@@H]2CC[C@@]2(C)[C@H]1C[C@@H](OC(=O)CC)[C@@H]2OC(=O)CC
inactive: [1] | [2] | [3] | [4] | [18] | [5] | [7] | [8] | [9] | [10] | [11] | [12] | [13] | [15] | [16] | [17]

CCOC(=O)c1ccc(OCCN2C[C@H](O)[C@@H](O)[C@H](O)[C@H]2CO)cc1
inactive: [1] | [2] | [3] | [4] | [5] | [6] | [7] | [8] | [9] | [10] | [11] | [12] | [13] | [14] | [15] | [16] | [17]

OCCOCCN1CCN(C(c2ccccc2)c2ccc(Cl)cc2)CC1 (centres undefined)
inactive: [1] | [2] | [3] | [4] | [18] | [5] | [7] | [8] | [9] | [10] | [11] | [12] | [13] | [15] | [16] | [17]

Cc1sccc1Br
inactive: [1] | [2] | [3] | [4] | [5] | [6] | [7] | [8] | [9] | [10] | [11] | [12] | [13] | [14] | [15] | [16] | [17]

CC(=O)c1cc2ccccc2s1
inactive: [1] | [2] | [3] | [4] | [5] | [6] | [7] | [8] | [9] | [10] | [11] | [12] | [13] | [14] | [15] | [16] | [17]
